Screening data from PubChem BioAssay.
An excerpt weighted towards active compounds, which were near 14% of everything screened.
Pf growth 48h – Primary qHTS for delayed death inhibitors of the malarial parasite plastid, 48 hour incubation; P. falciparum luciferase growth in erythrocytes, 48 h; Potency, µM (top dose mostly 28.7 µM), inactives show at the highest dose activity change, negative = inhibition, actives largely listed as inhibitors; 5.9% of 310,000 active; note: potency is the fitted concentration of half-maximal effect
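Luminescence readout; reporter = integrated firefly luciferase in P. falciparum. RBC culture at 2% hematocrit, 0.1% parasitemia final, 37 C/5% CO2; decreased signal taken as growth inhibition.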
Sm TGR inh – qHTS Assay for the Inhibitors of Schistosoma Mansoni Peroxiredoxins. 3% of 360,000 active. Schistosoma mansoni thioredoxin glutathione reductase (TGR), Q962Y6. Potency, µM (series often up to 114 µM), for inactives: at the highest dose activity change, negative = inhibition, usual class: inhibitors. purified TGR, DTNB reduction, TNB absorbance 405 nm; note: potency is the fitted concentration of half-maximal effect; nearly all actives have a fitted effect of over 60% in size
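First, TGR (20 nM dispensed) and NADPH were mixed with compound. Second, a 15 min room-temperature incubation followed. Third, further NADPH and then DTNB were added to start the reaction. Finally, TNB absorbance was monitored kinetically.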
HCMV inh – qHTS Assay for inhibitors of the human cytomegalovirus (HCMV); HFF cells, HCMV-luciferase reporter, 72 h; active compounds read low; 4.5% of 410,000 active; AID 1259415, 2018; activity change, negative = inhibition, % at 57.5 µM; in the data active = activity change below about -60%; inconclusive = no clear call, values can overlap the other calls; inactive = above about -39%
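Luciferase read-out from HCMV-luciferase-infected HFFs (MOI 1 PFU/cell) 72 h post infection at 37C; compounds added after 16 h cell attachment; activity normalized between buffer-only basal and Salinomycin (10uM) inhibitor controls.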
Giardia FBPA inh – qHTS Assay for Inhibitors of Fructose-1,6-bisphosphate Aldolase from Giardia Lamblia | A8B2U2 | purified Giardia FBPA | Potency, µM (series often up to 59.6 µM), for the others: top-dose activity, negative = inhibition, hits mostly inhibitors | 0.71% of 290,000 active | AID 2451, 2010; note: potency is the fitted concentration of half-maximal effect; nearly all actives have a fitted effect of over 55% in size
Target sequence (A8B2U2 whole entry, looked up): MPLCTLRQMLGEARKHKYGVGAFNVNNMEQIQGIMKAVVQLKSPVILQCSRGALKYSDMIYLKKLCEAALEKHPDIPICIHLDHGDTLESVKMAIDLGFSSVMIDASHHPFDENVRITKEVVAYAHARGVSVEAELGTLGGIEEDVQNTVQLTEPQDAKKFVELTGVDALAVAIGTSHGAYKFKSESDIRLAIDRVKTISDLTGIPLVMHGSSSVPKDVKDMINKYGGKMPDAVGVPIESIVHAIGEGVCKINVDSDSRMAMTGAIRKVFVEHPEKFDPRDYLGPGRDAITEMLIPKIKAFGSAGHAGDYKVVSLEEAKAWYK
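40 nM FBPA preincubated 10 min at RT with compound (up to 57.5 uM final), then substrate plus GAPDH/TPI/NAD/arsenate coupling and diaphorase/resazurin added. Fluorescence read after 20 min at RT, 525/598 nm.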
Pf growth 96h – Primary qHTS for delayed death inhibitors of the malarial parasite plastid, 96 hour incubation; P. falciparum luciferase reporter growth, 96 h; AID 504834, 2011; Potency, µM (titrated, usually from 28.7 µM), without a hit: at the top dose activity change, negative = inhibition, usual class: inhibitors; 6.9% of 320,000 active; note: potency is the fitted concentration of half-maximal effect
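96 h incubation, 37 C, 5% CO2, of luciferase-reporter P. falciparum-infected RBCs (2% hematocrit, 0.05% parasitemia final) with test compounds; endpoint luminescence.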
* hit, by the source's call; ! = repeats disagree; [ ] = dose if it differs, or a comment. Unless noted, calls come from the whole dose curve; as a rule, active = well fitted curve in the direction sought with a large enough effect; inconclusive = small, poorly fitted or top-dose-only effect, or another doubt; inactive = no such curve, though single readings can be large; an effect the other way counts as inactive or inconclusive. % is set by controls: 0 for no effect and ±100 for the full control effect.

For CN(C)CCNc1oc(COc2cccc(Cl)c2)nc1C#N the results were Pf growth 48h -1%, Sm TGR inh 35µM*, HCMV inh 12, Giardia FBPA inh -5% and Pf growth 96h -8%.
Screening Clc1ccc(COc2cccc(CNCc3ccncc3)c2)cc1 returned Pf growth 48h 0%, Sm TGR inh 7%, HCMV inh -75*, Giardia FBPA inh -3% and Pf growth 96h inconclusive.
For COC(=O)NC(CC(C)=O)c1ccc(Cl)cc1 (centres undefined) the results were Giardia FBPA inh 1%[12.9 µM].
Cc1cc(C)c(/C=N/NC(=O)c2nnn(-c3nonc3N)c2CN2CCC(C)CC2)c(C)c1 was read as Pf growth 48h inconclusive, Sm TGR inh -2%, HCMV inh -36, Giardia FBPA inh 1% and Pf growth 96h -54%.
`CCSc1nsc(NC(=O)Nc2cccc(F)c2)n1` gave Pf growth 48h 5.9µM*, Sm TGR inh 1%, HCMV inh -98*, Giardia FBPA inh 2% and Pf growth 96h 65%.
`CCOC(=O)Cc1cc(-c2ccc(O)cc2)nc2ccc3ccccc3c12` gave Pf growth 48h inconclusive, Sm TGR inh 14%, HCMV inh -10, Giardia FBPA inh 0% and Pf growth 96h 12µM*.
Screening Cc1nc(S(=O)(=O)c2ccc(Cl)cc2)c(N(C)C)o1 returned Pf growth 48h 32%, Sm TGR inh 10µM*, HCMV inh 0, Giardia FBPA inh -4% and Pf growth 96h 58%.
O=C(OCc1ccc(F)cc1)c1cccnc1Cl was read as Pf growth 48h 18%, Sm TGR inh 1%, HCMV inh -60*, Giardia FBPA inh 13% and Pf growth 96h 7%.
For C[C@@H](C(=O)Nc1ccc2ccccc2c1)[C@H]1C[C@]1(C)[C@H](NC(=O)c1cnccn1)c1ccccc1 the results were Pf growth 48h 2.9µM*, Sm TGR inh -6%, HCMV inh -3, Giardia FBPA inh -1% and Pf growth 96h 1.5µM*.
Cc1ccc(C(=O)N[C@@H](C)CN2C3=NC[C@H](C(C)C)N3C[C@H]2Cc2ccc(O)cc2)cc1Br was read as Pf growth 48h inconclusive, Sm TGR inh 8.9µM*, HCMV inh -35, Giardia FBPA inh 3% and Pf growth 96h 9.3µM*.
`Cc1cccc(/C=C/c2onc(C)c2S(=O)(=O)N2CCC(C(=O)N3CCCCC3)CC2)c1` gave Pf growth 48h 9.3µM*, Sm TGR inh -23%, HCMV inh 0 and Pf growth 96h inconclusive.
CC(=O)n1c(-c2ccccc2)c(-c2ccccc2)n(C)c1=O was read as HCMV inh 205.
Screening O=C(COC(=O)c1cc([N+](=O)[O-])ccc1N1CCOCC1)c1ccccc1Cl returned Pf growth 48h 15%, Sm TGR inh -24%, HCMV inh 9 and Pf growth 96h 16%.
`COc1ccc(Nc2nc(NN)nc(Nc3ccc(OC)cc3)n2)cc1` gave Pf growth 48h 9.3µM*, Sm TGR inh -18%, HCMV inh -31, Giardia FBPA inh inconclusive and Pf growth 96h 3.3µM*.
`Oc1ccc2c3c1O[C@H]1[C@@H](O)CC[C@@]4(O)C(C2)N(CC2CCC2)CCC314` (some centres undefined) gave Pf growth 48h inconclusive, Giardia FBPA inh -2% and Pf growth 96h 3.4µM*.
Screening Fc1ccc(C(c2nnnn2Cc2cccs2)N2CCN(c3ccccc3)CC2)cc1 (centres undefined) returned Pf growth 48h inconclusive, Sm TGR inh -1%, HCMV inh 28, Giardia FBPA inh -14% and Pf growth 96h -29%.
Screening O=C(/C=C/c1ccco1)N(Cc1cccc(Br)c1)C1CCS(=O)(=O)C1 (centres undefined) returned Pf growth 48h inconclusive, Sm TGR inh 3.2µM*, HCMV inh 4, Giardia FBPA inh 0% and Pf growth 96h inconclusive.
For Clc1ccc2[nH]c3c(NCCCN4CCOCC4)ncnc3c2c1 the results were Pf growth 48h 0.41µM*, Sm TGR inh -20%, HCMV inh 78, Giardia FBPA inh 4% and Pf growth 96h 212%.
`Cc1c(-c2nsc(NC(=O)c3cccs3)n2)nnn1-c1ccc(Br)cc1` gave Sm TGR inh 4% and HCMV inh -92*.
Cc1ccc(NC(=O)CN(C)Cc2nc3c(Br)cc(Br)cc3c(=O)[nH]2)cc1 was read as Pf growth 48h -1%, Sm TGR inh 0%, HCMV inh -21, Giardia FBPA inh 4% and Pf growth 96h 0%.
C=CCn1c(=O)/c(=C2/Sc3ccccc3N2CC)s/c1=C1/C(=O)NN=C1C was read as Pf growth 48h 15µM*, Sm TGR inh -2%[57.1 µM], Giardia FBPA inh -26% and Pf growth 96h 89%.
Screening COc1ccc(-c2cc3nc(C)cc(N4CCN(C(=O)c5cccnc5)CC4)n3n2)cc1 returned HCMV inh -38.
CC(=O)Nc1ccc(S(=O)(=O)Nc2ccccc2C(=O)N2CCCCC2)cc1 was read as Pf growth 48h -25%, Sm TGR inh -1%, HCMV inh 5, Giardia FBPA inh -3% and Pf growth 96h 0%.
CCN1C(=O)/C(=C/C=C2/CCCN2C)OC1=S was read as Pf growth 48h 91%, Sm TGR inh -6%, HCMV inh -30, Giardia FBPA inh -22% and Pf growth 96h 10%.
For N#Cc1cccc(-c2nc(NCc3ccccc3)c3ccccc3n2)c1 the results were Giardia FBPA inh 1%.
Screening CC(Oc1ccc2c(-c3ccccc3)cc(=O)oc2c1)C(=O)NCCCn1ccnc1 (centres undefined) returned Pf growth 48h inconclusive, Sm TGR inh 5%, HCMV inh -37, Giardia FBPA inh 11% and Pf growth 96h inconclusive.
Cc1ccc(N=C2NC(=O)/C(=C/c3cccn3C)S2)cc1 was read as Pf growth 48h 95%, Sm TGR inh -8%, HCMV inh -40, Giardia FBPA inh -6% and Pf growth 96h inconclusive.
For CN(C)c1ccc(NC(=O)CSCc2nc3c(nnn3Cc3ccc(F)cc3)c(=O)[nH]2)cc1 the results were Pf growth 48h -23%, Sm TGR inh 45µM*, Giardia FBPA inh inconclusive and Pf growth 96h 8.3µM*.
CCN(CC)CCN(Cc1cc2cc3c(cc2[nH]c1=O)OCO3)C(=S)NCCCOC was read as Pf growth 48h -6%, Sm TGR inh -5%, HCMV inh 53, Giardia FBPA inh 4% and Pf growth 96h 13µM*.
